# According to PubChem BioAssay AID1159580 (chemical genetic matrix, 2015):
# “And” between values parts separate entries of the source, which are not always exact repeats. Equal values may be shown once. Among all 5,500 compounds or so, about 2,000 (36%) were called active. Another 18% or so got no clear call; they are omitted. Some of the results follow. Unmarked numbers belong to inactive results. Rule as the data show it: active = normalized growth mostly below about 0.91 (no sharp cut-off); inconclusive = no clear call, values can overlap the other calls; inactive = mostly above about 0.92.
# Test: chemical genetic growth profiling, strain panel (AID 1159580);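 also: tested at 20 µM; growth read once vehicle control cultures reached saturation at 30 °C; 1 = growth at the plate median or of vehicle wells; lower values mean less growth of the strain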
# Settings: S. cerevisiae deletion strains, growth OD
smiles,measurement,setting,value
OCCN(CCO)c1nc(N2CCCCC2)c2nc(N(CCO)CCO)nc(N3CCCCC3)c2n1,normalized growth,"locus YAL013W, strain DEP1, hits give low values",1.02
same,normalized growth,"locus YAL021C, strain ccr4, hits give low values",0.962
same,normalized growth,"locus YAL026C, strain drs2, hits give low values",0.964
same,normalized growth,"locus YAL030W, strain snc1, hits give low values",0.992
same,normalized growth,"locus YAL040C, strain CLN3, hits give low values",0.999
same,normalized growth,"locus YBL061C, strain skt5, hits give low values",0.992
same,normalized growth,"locus YBR009C, strain hhf1, hits give low values",0.981
same,normalized growth,"locus YBR021W, strain FUR4, hits give low values",0.956
same,normalized growth,"locus YBR023C, strain chs3, hits give low values",1
same,normalized growth,"locus YBR171W, strain sec66, hits give low values",0.994
same,normalized growth,"locus YBR229C, strain ROT2, hits give low values",1.01
same,normalized growth,"locus YBR231C, strain swc5, hits give low values",0.944
same,normalized growth,"locus YBR279W, strain paf1, hits give low values",0.986
same,normalized growth,"locus YCL011C, strain gbp2, hits give low values",0.998
same,normalized growth,"locus YCL016C, strain dcc1, hits give low values",1.03
same,normalized growth,"locus YCL029C, strain bik1, hits give low values",1.01
same,normalized growth,"locus YCL061C, strain MRC1 (second series), hits give low values",1
same,normalized growth,"locus YCL061C, strain MRC1, hits give low values",1
same,normalized growth,"locus YCL069W, strain vba3, hits give low values",0.97
same,normalized growth,"locus YCR088W, strain abp1, hits give low values",0.989
same,normalized growth,"locus YDL005C, strain med2, hits give low values",0.978
same,normalized growth,"locus YDL035C, strain GPR1, hits give low values",1.01
same,normalized growth,"locus YDL040C, strain nat1, hits give low values",0.976
same,normalized growth,"locus YDL074C, strain BRE1, hits give low values",0.979
same,normalized growth,"locus YDL101C, strain DUN1, hits give low values",1
same,normalized growth,"locus YDL134C, strain PPH21, hits give low values",1
same,normalized growth,"locus YDL185W, strain tfp1, hits give low values",0.995
same,normalized growth,"locus YDL192W, strain arf1, hits give low values",0.999
same,normalized growth,"locus YDR001C, strain nth1, hits give low values",0.993
same,normalized growth,"locus YDR069C, strain doa4, hits give low values",0.969
same,normalized growth,"locus YDR101C, strain arx1, hits give low values",0.99
same,normalized growth,"locus YDR137W, strain rgp1, hits give low values",1.01
same,normalized growth,"locus YDR150W, strain NUM1, hits give low values",1.01
same,normalized growth,"locus YDR159W, strain sac3, hits give low values",0.937
same,normalized growth,"locus YDR162C, strain NBP2, hits give low values",1
same,normalized growth,"locus YDR195W, strain ref2",0.135 (active)
same,normalized growth,"locus YDR297W, strain sur2, hits give low values",0.997
same,normalized growth,"locus YDR318W, strain mcm21, hits give low values",0.996
same,normalized growth,"locus YDR334W, strain swr1, hits give low values",0.974
same,normalized growth,"locus YDR335W, strain msn5, hits give low values",0.988
same,normalized growth,"locus YDR363W, strain ESC2, hits give low values",1.03
same,normalized growth,"locus YDR388W, hits give low values",0.998
same,normalized growth,"locus YDR392W, strain spt3, hits give low values",0.898
same,normalized growth,"locus YDR502C, strain sam2, hits give low values",1.01
same,normalized growth,"locus YEL003W, strain gim4, hits give low values",0.964
same,normalized growth,"locus YEL037C, strain rad23, hits give low values",0.965
same,normalized growth,"locus YEL061C, strain CIN8 (second series), hits give low values",0.976
same,normalized growth,"locus YEL061C, strain CIN8, hits give low values",1.01
same,normalized growth,"locus YER002W, strain NOP16, hits give low values",1
same,normalized growth,"locus YER015W, strain faa2, hits give low values",0.978
same,normalized growth,"locus YER016W, strain bim1, hits give low values",0.976
same,normalized growth,"locus YER110C, hits give low values",1
same,normalized growth,"locus YER111C, strain swi4, hits give low values",0.971
same,normalized growth,"locus YER155C, strain BEM2 (second series), hits give low values",0.992
same,normalized growth,"locus YER155C, strain BEM2, hits give low values",1.01
same,normalized growth,"locus YER167W, strain BCK2, hits give low values",1.02
same,normalized growth,"locus YFR010W, strain ubp6, hits give low values",0.956
same,normalized growth,"locus YGL078C, strain dbp3, hits give low values",1
same,normalized growth,"locus YGL086W, strain mad1, hits give low values",0.998
same,normalized growth,"locus YGL167C, strain pmr1, hits give low values",0.987
same,normalized growth,"locus YGL173C, strain kem1, hits give low values",0.982
same,normalized growth,"locus YGL227W, strain vid30, hits give low values",0.989
same,normalized growth,"locus YGL240W, strain doc1, hits give low values",0.979
same,normalized growth,"locus YGL248W, strain PDE1, hits give low values",1.01
same,normalized growth,"locus YGL253W, strain hxk2, hits give low values",0.956
same,normalized growth,"locus YGR135W, strain pre9, hits give low values",0.993
same,normalized growth,"locus YGR229C, strain SMI1, hits give low values",0.996
same,normalized growth,"locus YGR252W, strain gcn5, hits give low values",0.931
same,normalized growth,"locus YHR013C, strain ard1, hits give low values",0.988
same,normalized growth,"locus YHR027C, strain rpn1, hits give low values",0.984
same,normalized growth,"locus YHR030C, strain SLT2, hits give low values",1.01
same,normalized growth,"locus YHR079C, strain IRE1 (second series), hits give low values",0.994
same,normalized growth,"locus YHR079C, strain IRE1, hits give low values",1.1
same,normalized growth,"locus YHR094C, strain hxt1, hits give low values",0.998
same,normalized growth,"locus YHR129C, strain ARP1, hits give low values",1.01
same,normalized growth,"locus YHR142W, strain chs7, hits give low values",0.97
same,normalized growth,"locus YHR200W, strain rpn10, hits give low values",1
same,normalized growth,"locus YIL066C, strain RNR3, hits give low values",1.02
same,normalized growth,"locus YIL073C, strain SPO22, hits give low values",1.01
same,normalized growth,"locus YIL125W, strain kgd1, hits give low values",1
same,normalized growth,"locus YIR030C, strain dcg1, hits give low values",0.995
same,normalized growth,"locus YJL092W, strain hpr5, hits give low values",0.979
same,normalized growth,"locus YJL095W, strain BCK1 (second series), hits give low values",0.997
same,normalized growth,"locus YJL095W, strain BCK1, hits give low values",0.988 and 1.01
same,normalized growth,"locus YJL115W, strain asf1, hits give low values",0.99
same,normalized growth,"locus YJL129C, strain trk1, hits give low values",0.95
same,normalized growth,"locus YJL134W, strain LCB3, hits give low values",1
same,normalized growth,"locus YJL154C, strain vps35, hits give low values",0.992
same,normalized growth,"locus YJL164C, strain tpk1, hits give low values",0.975
same,normalized growth,"locus YJL166W, strain qcr8, hits give low values",1.01
same,normalized growth,"locus YJL168C, strain set2, hits give low values",0.991
same,normalized growth,"locus YJL187C, strain SWE1 (second series), hits give low values",1
same,normalized growth,"locus YJL187C, strain SWE1, hits give low values",0.989
same,normalized growth,"locus YJR043C, strain POL32, hits give low values",1.01
